Several values for one entry are separate records, joined by “and”; a condition that tells them apart may be missing. Equal entries are not always repeated. Records with an inconclusive call do not appear. A structure can be active in one record and inactive in another. Activity calls are given as the source filed them. Unless noted, the call rests on the fitted dose curve.
What was measured:
[1] = Nuclear factor erythroid 2-related factor 2/antioxidant responsive element (Nrf2/ARE) small molecule agonists: qHTS cell viability counter screen in human keratinocytes (AID 1919968; active means well fitted curve in the direction sought with a large enough effect in the repeat runs; an effect the other way counts as inactive or inconclusive; further: nearly all actives have a fitted effect of over 55% in size)
Summary of the method: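 Fluorescence read-out from CellTiter-Fluor after 1 h at 37 C. Wells held HaCaT-derived ARE-luciferase reporter cells (1,500/well) treated 23 h with DMSO-dissolved compounds. Run in the same wells as the luciferase agonist read.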

[2] = target: KiSS-1 receptor (Homo sapiens) (UniProt Q969F8); assay: Human kisspeptin (KISS1R) small molecule agonists, calcium flux assay in KISS1R-HEK293 cells (AID 1920064; active means well fitted curve in the direction sought with a large enough effect in the repeat runs; an effect the other way counts as inactive or inconclusive)
Sequence of KiSS-1 receptor (Homo sapiens) (Q969F8 whole entry, looked up): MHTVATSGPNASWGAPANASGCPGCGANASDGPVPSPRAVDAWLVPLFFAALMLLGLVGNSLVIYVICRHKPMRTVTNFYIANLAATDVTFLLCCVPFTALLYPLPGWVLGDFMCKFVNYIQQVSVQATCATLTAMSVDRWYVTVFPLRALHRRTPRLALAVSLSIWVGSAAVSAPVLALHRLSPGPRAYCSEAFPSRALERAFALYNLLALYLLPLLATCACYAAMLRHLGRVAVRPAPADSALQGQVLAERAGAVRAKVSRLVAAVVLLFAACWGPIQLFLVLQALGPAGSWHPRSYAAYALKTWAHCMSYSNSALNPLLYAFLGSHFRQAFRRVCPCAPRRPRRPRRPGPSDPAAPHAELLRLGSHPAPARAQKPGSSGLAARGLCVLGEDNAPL
Summary of the method: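 Calcium flux read-out: kinetic fluorescence at Ex/Em=480/540, 1 s intervals over 3 min, after pin-tool compound addition to dye-loaded KISS1R-HEK293 cells. Fifteen concentrations, triplicates.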

[3] = G protein-coupled receptor (GPCR) small molecule agonists, calcium flux assay: HEK293 wild type cell line counter screen (AID 1920065)
Summary of the method: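 Agonist mode; 18 h seeding at 37 C, 1 h dye load at 37 C; compounds pinned from DMSO, ATP as positive control; kinetic fluorescence 480/540 nm, 3 min, 1 s reads; 15 concentrations, triplicate.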

[4] = p53 small molecule agonists, cell-based qHTS assay with human liver microsomes (AID 1963577);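 further: p53 response element beta-lactamase reporter cells with liver microsomes plus NADPH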
Summary of the method: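 16 h, 37 C exposure of p53RE-bla cells to compounds with human liver microsomes and NADPH (0.5 mg/mL final each); detection via LiveBLAzer mixture, 2 h dark at room temperature.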

[5] = p53 small molecule agonists, cell-based qHTS assay with rat liver microsomes (AID 1963578)
Summary of the method: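 With rat liver microsomes and NADPH present (0.5 mg/mL final each), p53RE-bla cells are treated with compound for 16 h at 37 C. LiveBLAzer detection mixture is then applied for 2 h at room temperature in the dark.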

[6] = p53 small molecule agonists, cell-based qHTS assay with human liver microsomes: qHTS cell viability counter screen (AID 1963579); further: nearly all actives have a fitted effect of over 45% in size; further: potency means the concentration at half of the fitted maximal effect
Summary of the method: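 In this multiplexed counter screen, the reporter plates were subsequently treated with CellTiter-Glo so that cell viability, reflected by luminescence, could be recorded for p53RE-bla cells dosed 16 h with compounds under microsomal activation (HLM and NADPH).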

[7] = p53 small molecule agonists, cell-based qHTS assay: qHTS cell viability counter screen (AID 1963581); further: nearly all actives have a fitted effect of over 45% in size
Summary of the method: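 Cytotoxicity read-out: ATP-based luminescence (CellTiter-Glo, 30 min RT) measured in the same wells as the p53 reporter assay, HCT-116 p53RE-bla cells, 16 h compound exposure at 37 C.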

[8] = p53 small molecule agonists, cell-based qHTS assay (AID 1963582; active means well fitted activation curve with a large enough effect in the signal ratio in the repeat runs, not every such curve was filed as active; the % refers to the signal ratio)
Summary of the method: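 Fluorescence intensity read-out of a beta-lactamase reporter under a p53 response element. Cells were exposed to DMSO-dissolved compounds for 16 h at 37 C, then developed with FRET substrate for 2 h at RT.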

[9] = target: 5-hydroxytryptamine receptor 2A (Homo sapiens) (UniProt P28223); assay: 5-hydroxytryptamine receptor 2A (HTR2A) small molecule antagonists, cell-based qHTS assay (AID 1963586); further: nearly all actives have a fitted effect of over 45% in size
Sequence of 5-hydroxytryptamine receptor 2A (Homo sapiens) (P28223 whole entry, looked up): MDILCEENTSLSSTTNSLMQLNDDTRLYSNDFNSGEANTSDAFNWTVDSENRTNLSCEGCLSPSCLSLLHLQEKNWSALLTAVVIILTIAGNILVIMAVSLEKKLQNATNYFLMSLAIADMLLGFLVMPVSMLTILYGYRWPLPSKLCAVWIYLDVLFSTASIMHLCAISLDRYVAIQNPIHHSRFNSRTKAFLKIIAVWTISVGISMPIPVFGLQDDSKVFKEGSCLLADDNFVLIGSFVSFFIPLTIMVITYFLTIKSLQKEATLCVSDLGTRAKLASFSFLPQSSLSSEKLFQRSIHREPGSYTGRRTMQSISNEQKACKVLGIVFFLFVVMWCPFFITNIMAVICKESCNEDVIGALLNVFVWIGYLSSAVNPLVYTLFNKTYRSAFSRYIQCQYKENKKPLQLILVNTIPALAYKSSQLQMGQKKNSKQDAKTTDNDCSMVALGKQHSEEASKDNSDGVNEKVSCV
Summary of the method: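 CHO cells stably expressing human HTR2A were plated for 18 h at 37 C, then loaded with calcium dye for 1 h. Compounds were preincubated 5 min at room temperature before DOI (4 nM solution) was added. Kinetic fluorescence was read for 3 min.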

[10] = target: 5-hydroxytryptamine receptor 2A (Homo sapiens) (UniProt P28223); assay: 5-hydroxytryptamine receptor 2A (HTR2A) small molecule agonists, cell-based qHTS assay (AID 1963587); further: nearly all actives have a fitted effect of over 30% in size
Summary of the method: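 HTR2A-CHO cells, plated 18 h at 37 C/5% CO2, dye-loaded 1 h at 37 C; compounds in DMSO added by pin tool (agonist mode). Intracellular calcium flux read as kinetic fluorescence on FDSS over 2 min at 1 s intervals.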

[11] = target: Muscarinic acetylcholine receptor M1 (Homo sapiens) (UniProt P11229); assay: Cholinergic receptor muscarinic 1 (CHRM1) small molecule antagonists, cell-based qHTS assay (AID 1963588); further: nearly all actives have a fitted effect of over 40% in size; further: potency means the concentration at half of the fitted maximal effect
Sequence of Muscarinic acetylcholine receptor M1 (Homo sapiens) (P11229 whole entry, looked up): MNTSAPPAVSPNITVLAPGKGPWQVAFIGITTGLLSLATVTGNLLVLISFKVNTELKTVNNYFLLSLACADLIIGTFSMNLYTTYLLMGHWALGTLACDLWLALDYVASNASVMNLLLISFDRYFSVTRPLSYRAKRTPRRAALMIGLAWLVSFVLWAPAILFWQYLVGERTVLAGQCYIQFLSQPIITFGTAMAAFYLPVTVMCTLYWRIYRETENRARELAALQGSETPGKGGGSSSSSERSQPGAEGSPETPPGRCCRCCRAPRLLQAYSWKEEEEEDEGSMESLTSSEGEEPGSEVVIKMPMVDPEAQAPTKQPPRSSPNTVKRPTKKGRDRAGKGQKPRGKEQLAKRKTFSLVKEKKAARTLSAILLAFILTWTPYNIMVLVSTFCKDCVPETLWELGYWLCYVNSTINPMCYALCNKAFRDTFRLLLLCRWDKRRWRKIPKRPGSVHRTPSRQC
Summary of the method: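 Compounds were tested at 15 concentrations in three independent runs. Dye-loaded CHRM1-CHO cells were exposed 5 min at room temperature before stimulation by acetylcholine added at 50nM. Intracellular calcium was read kinetically on FDSS for 3 min.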

[12] = target: Muscarinic acetylcholine receptor M1 (Homo sapiens) (UniProt P11229); assay: Cholinergic receptor muscarinic 1 (CHRM1) small molecule agonists, cell-based qHTS assay (AID 1963589); further: nearly all actives have a fitted effect of over 35% in size
Summary of the method: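 Calcium flux read-out: kinetic fluorescence at 1 sec intervals after pin-tool compound addition to dye-loaded CHRM1-CHO cells (human M1). Agonist mode; 15 concentrations tested in triplicate independent runs.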

[13] = cAMP Responsive Elements (CRE) small molecule agonists, cell-based qHTS assay (AID 1963590)
Summary of the method: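 Beta-lactamase reporter readout: LiveBLAzer B/G FRET substrate, 2 h at room temperature, added after 3 h compound treatment of CRE-bla HEK 293T cells at 37 C/5% CO2.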

[14] = cAMP Responsive Elements (CRE) small molecule antagonists, cell-based qHTS assay (AID 1963591; active means well fitted inhibition curve with a large enough effect in the signal ratio in the repeat runs, not every such curve was filed as active; the % refers to the signal ratio)
Summary of the method: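 HEK293T CRE-bla; 18 h preincubation; compound pin-transfer; NKH477 0.25 uM final, 3 h, 37 C; LiveBLAzer FRET substrate 2 h RT.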

[15] = target: D(2) dopamine receptor (Homo sapiens) (UniProt P14416); assay: Dopamine D2 receptor (DRD2) small molecule antagonists, cell-based qHTS assay (AID 1963595; active means well fitted inhibition curve with a large enough effect in the signal ratio in the repeat runs, with a control signal flat; the % refers to the signal ratio)
Sequence of D(2) dopamine receptor (Homo sapiens) (P14416 whole entry, looked up): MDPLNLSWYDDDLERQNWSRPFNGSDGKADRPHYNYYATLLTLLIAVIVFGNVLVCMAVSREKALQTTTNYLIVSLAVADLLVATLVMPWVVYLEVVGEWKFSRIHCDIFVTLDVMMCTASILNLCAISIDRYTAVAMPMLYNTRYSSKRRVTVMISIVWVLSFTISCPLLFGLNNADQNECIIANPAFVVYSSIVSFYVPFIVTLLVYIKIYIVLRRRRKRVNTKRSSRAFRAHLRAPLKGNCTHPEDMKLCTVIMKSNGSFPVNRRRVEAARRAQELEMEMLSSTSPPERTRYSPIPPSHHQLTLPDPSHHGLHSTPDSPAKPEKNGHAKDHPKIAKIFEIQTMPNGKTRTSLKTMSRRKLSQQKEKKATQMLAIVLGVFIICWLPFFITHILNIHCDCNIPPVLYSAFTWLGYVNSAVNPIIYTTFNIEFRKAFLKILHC
Summary of the method: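 HEK293 cells stably expressing DRD2 were preincubated with 0.1 mM Ro20-1724, then with compound for 10 min at room temperature. Cells were stimulated with 200 nM NKH477 plus 12 nM quinpirole for 30 min, and cAMP was read by HTRF.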

[16] = target: Gonadotropin-releasing hormone receptor (Homo sapiens) (UniProt P30968); assay: Human gonadotropin-releasing hormone receptor (GnRHR) small molecule agonists, calcium flux assay in GnRHR-HEK293 cells (AID 1920063); further: nearly all actives have a fitted effect of over 35% in size
Sequence of Gonadotropin-releasing hormone receptor (Homo sapiens) (P30968 whole entry, looked up): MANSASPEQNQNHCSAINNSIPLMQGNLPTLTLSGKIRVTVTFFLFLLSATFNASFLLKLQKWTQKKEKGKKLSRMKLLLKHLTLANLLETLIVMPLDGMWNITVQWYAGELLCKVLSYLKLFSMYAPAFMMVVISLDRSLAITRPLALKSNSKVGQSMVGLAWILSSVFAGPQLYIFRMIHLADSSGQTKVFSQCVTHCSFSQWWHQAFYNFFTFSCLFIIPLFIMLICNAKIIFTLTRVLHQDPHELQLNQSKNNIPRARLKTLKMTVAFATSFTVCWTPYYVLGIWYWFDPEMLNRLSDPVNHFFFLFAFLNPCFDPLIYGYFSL
Summary of the method: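 Calcium-dye fluorescence, Ex/Em=480/540, recorded every 1 sec over 3 min after compound addition to GnRHR-HEK293 cells. Cells had been seeded 18 hours earlier and dye-loaded for 1 hour at 37 C. Fifteen concentrations, triplicates.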

[17] = target: Beta-2 adrenergic receptor (Homo sapiens) (UniProt P07550); assay: Adrenergic beta2 receptor (ADRB2) small molecule antagonists, cell-based qHTS assay (AID 1963592); further: series mostly up to about 92 µM; nearly all actives have a fitted effect of over 50% in size
Sequence of Beta-2 adrenergic receptor (Homo sapiens) (P07550 whole entry, looked up): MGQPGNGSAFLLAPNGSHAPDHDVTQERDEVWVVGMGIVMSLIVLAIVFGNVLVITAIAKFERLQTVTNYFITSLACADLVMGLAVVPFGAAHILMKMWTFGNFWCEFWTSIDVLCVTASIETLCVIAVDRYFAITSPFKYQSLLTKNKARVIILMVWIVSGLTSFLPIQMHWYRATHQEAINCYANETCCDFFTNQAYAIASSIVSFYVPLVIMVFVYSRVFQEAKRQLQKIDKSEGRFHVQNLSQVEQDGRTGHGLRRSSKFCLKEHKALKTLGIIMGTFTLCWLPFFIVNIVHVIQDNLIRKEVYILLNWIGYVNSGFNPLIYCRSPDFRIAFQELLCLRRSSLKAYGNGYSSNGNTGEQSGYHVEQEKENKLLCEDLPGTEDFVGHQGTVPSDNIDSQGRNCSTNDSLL
Summary of the method: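 Assay format: CHO-ADRB2 cells, 18-20hr seeding at 37C/5% CO2, then compound plus 1nM isoproterenol agonist mix for 0.5hr RT. Homogeneous time-resolved fluorescence cAMP detection after 1hr, expressed as 665/615 nm ratio.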

[18] = target: Beta-2 adrenergic receptor (Homo sapiens) (UniProt P07550); assay: Adrenergic beta2 receptor (ADRB2) small molecule agonists, cell-based qHTS assay (AID 1963593); further: potency means the concentration at half of the fitted maximal effect;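 on activation: CHO cells stably overexpressing human ADRB2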
Summary of the method: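 CHO cells stably over-expressing ADRB2 were plated overnight at 37C, then dosed with compounds plus a stimulation mix containing 100uM IBMX and 25uM Ro-20-1724 for 0.5hr at room temperature. cAMP was measured by HTRF competition, 1hr.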

[19] = target: D(2) dopamine receptor (Homo sapiens) (UniProt P14416); assay: Dopamine D2 receptor (DRD2) small molecule agonists, cell-based qHTS assay (AID 1963594); further: nearly all actives have a fitted effect of over 35% in size
Summary of the method: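 HEK293 cells stably expressing DRD2 were cultured 24 h at 37 C, then given Ro20-1724 (0.1 mM final) and compounds for 10 min at room temperature. NKH477 (200nM) was then added for 30 min. cAMP was read by HTRF.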

[20] = p53 small molecule agonists, cell-based qHTS assay with rat liver microsomes: qHTS cell viability counter screen (AID 1963580); further: nearly all actives have a fitted effect of over 45% in size
Summary of the method: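 Counter screen for cytotoxicity under metabolic activation: rat liver microsomes and NADPH, 0.5 mg/mL final each, added with compounds to p53RE-bla HCT-116 cells; 16 h at 37 C, then ATP luminescence read.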

Measured: Potency

CCOP(=S)(OCC)SCSc1cc(Cl)ccc1Cl
not listed: [16] | [17] | [18] | [19] | [20]
inactive: all other assays above

O=[N+]([O-])O
not listed: [4] | [5] | [8] | [20]
inactive: all other assays above

CCC(=O)C(CC(C)N(C)C)(c1ccccc1)c1ccccc1 (configuration not stated)
inactive and 10.1 µM (active): [11]
not listed: [1] | [12] | [13] | [14] | [18]
inactive: all other assays above

Cc1ccc(N)cc1N
not listed: [1] | [17] | [18]
inactive: all other assays above

CCc1cccc(C)c1N(C(=O)CCl)C(C)COC (configuration not stated)
not listed: [1] | [8] | [14]
inactive: all other assays above

ClC1=C(Cl)C2(Cl)C3C(Cl)C(Cl)CC3C1(Cl)C2(Cl)Cl (configuration not stated)
active: [18] 54.5 µM
not listed: [1] | [8] | [13] | [14] | [15] | [17]
inactive: all other assays above

CCCCOC(=O)CCC(=O)OCCCC
not listed: [1] | [11] | [12] | [14] | [18] | [19]
inactive: all other assays above

COC(=O)NS(=O)(=O)c1ccc(N)cc1
not listed: [1] | [14]
inactive: all other assays above

Cc1cc(-c2ccc(N)c(C)c2)ccc1N
inactive and 4.07 µM (active): [6]
not listed: [1] | [7] | [17] | [18]
inactive: all other assays above

From PubChem BioAssay (Tox21)
